# Data from article PMC7862700, “An all-to-all approach to the identification of sequence-specific readers for epigenetic DNA modifications on cytosine”.
# Assays:
# Assay in all cases: DAPPL (digital affinity profiling via proximity ligation, sequencing); 10 mM Tris-HCl pH 7.5, 50 mM NaCl, 1 mM DTT, 4% glycerol, room temperature, 30 min; GST-TFs on glutathione beads, 16-mer random dsDNA library, 0.1% formaldehyde crosslink after washing; high values mean tight binding
# [1] = target: T1, FLI1 (Homo sapiens, UniProt Q01543 1-452); details: protein: recombinant; tags: N-terminal GST; dsDNA, one strand shown
# T1 sequence: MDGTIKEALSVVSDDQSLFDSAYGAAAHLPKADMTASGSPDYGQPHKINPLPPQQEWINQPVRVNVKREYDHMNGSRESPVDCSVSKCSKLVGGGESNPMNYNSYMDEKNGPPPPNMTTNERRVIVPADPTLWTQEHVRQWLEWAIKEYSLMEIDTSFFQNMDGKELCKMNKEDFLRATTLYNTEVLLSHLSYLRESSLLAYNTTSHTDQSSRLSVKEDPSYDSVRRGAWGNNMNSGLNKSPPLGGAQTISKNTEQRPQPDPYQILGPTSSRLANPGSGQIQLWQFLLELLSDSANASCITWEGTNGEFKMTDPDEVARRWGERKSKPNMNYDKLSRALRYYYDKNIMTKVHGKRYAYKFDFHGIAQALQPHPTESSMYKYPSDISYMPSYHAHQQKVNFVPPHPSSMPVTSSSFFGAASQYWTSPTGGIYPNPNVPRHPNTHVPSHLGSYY
# Procedure, shortened: (§1)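 Human transcription factors carrying a GST fusion were produced in yeast, bound to glutathione beads, tagged with DNA barcodes and pooled together with a tag-only sample. Each pool was held with 200 nmole of a random double-stranded 16-mer DNA library in Tris/NaCl/DTT/glycerol buffer for 30 min at room temperature, then washed, crosslinked in 0.1% formaldehyde, proximity-ligated with BsaI/T4 ligase (1 h, 37 °C), PCR-amplified and sequenced on an Illumina NextSeq500. Binding signal is the read frequency of each hexamer for a given factor divided by its frequency in the tag-only sample.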
# [2] = target: T2, ELK1 (Homo sapiens, UniProt P19419 1-428); details: protein: recombinant; tags: N-terminal GST; dsDNA, one strand shown
# T2 sequence: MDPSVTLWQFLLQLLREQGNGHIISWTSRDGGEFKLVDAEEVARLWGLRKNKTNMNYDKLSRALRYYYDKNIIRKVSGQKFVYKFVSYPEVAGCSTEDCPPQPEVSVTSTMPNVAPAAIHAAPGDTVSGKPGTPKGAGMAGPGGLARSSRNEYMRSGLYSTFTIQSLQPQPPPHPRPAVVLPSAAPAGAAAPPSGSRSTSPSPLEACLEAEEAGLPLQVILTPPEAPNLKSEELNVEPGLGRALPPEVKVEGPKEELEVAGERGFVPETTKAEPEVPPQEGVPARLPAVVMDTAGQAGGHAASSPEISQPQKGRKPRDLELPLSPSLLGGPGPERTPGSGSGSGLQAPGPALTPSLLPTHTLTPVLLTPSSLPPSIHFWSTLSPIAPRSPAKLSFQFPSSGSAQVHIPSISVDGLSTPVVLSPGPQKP
# Procedure, shortened: as §1
# [3] = target: T3, GABPA (Homo sapiens, UniProt Q06546 1-454); details: protein: recombinant; tags: N-terminal GST; dsDNA, one strand shown
# T3 sequence: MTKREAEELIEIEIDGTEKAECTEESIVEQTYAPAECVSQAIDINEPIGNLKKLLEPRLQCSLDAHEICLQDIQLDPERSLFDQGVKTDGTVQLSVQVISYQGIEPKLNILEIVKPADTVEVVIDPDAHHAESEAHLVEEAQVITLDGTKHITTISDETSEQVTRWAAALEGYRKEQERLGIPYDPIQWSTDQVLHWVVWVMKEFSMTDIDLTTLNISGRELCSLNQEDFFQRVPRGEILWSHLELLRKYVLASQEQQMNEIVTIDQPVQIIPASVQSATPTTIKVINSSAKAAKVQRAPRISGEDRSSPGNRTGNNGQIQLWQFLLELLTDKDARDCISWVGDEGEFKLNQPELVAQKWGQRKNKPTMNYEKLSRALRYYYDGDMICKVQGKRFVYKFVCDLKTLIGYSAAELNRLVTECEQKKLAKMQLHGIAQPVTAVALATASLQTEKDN
# Procedure, shortened: as §1
# [4] = target: T4, ERG (Homo sapiens, UniProt P11308 1-479); details: protein: recombinant; tags: N-terminal GST; dsDNA, one strand shown
# T4 sequence: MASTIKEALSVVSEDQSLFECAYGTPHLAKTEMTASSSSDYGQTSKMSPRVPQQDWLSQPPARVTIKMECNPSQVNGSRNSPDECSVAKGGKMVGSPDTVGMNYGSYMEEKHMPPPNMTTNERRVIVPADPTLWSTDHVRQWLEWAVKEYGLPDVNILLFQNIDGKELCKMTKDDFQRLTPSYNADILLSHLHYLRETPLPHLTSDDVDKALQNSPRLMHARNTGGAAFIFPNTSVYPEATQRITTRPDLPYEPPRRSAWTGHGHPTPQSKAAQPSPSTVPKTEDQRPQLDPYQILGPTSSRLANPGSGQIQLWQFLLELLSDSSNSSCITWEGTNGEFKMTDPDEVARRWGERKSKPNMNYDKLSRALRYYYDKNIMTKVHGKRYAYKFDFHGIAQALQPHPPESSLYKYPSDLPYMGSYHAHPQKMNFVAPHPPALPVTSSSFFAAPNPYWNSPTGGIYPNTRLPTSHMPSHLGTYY
# Procedure, shortened: as §1
# [5] = target: ELF1 (Homo sapiens, UniProt P32519 1-619); details: protein: recombinant; tags: N-terminal GST; dsDNA, one strand shown
# Sequence of ELF1 (P32519 whole entry): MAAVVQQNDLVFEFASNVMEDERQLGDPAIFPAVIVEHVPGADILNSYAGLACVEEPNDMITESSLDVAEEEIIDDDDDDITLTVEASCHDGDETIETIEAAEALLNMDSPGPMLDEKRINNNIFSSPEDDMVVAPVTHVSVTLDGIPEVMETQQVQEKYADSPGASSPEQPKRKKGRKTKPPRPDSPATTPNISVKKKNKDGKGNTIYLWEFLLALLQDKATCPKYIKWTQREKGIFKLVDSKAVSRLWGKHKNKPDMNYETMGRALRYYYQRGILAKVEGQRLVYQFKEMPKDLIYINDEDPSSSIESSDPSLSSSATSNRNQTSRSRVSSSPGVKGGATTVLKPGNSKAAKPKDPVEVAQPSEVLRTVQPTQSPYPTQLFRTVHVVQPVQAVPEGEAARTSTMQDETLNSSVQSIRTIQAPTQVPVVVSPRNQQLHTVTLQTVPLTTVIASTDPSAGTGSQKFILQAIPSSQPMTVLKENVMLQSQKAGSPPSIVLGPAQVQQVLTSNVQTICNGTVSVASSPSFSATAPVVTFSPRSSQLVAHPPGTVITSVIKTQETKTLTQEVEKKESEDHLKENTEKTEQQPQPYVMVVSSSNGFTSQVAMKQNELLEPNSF
# Procedure, shortened: as §1
# [6] = target: T5, EHF (Homo sapiens, UniProt Q9NZC4 1-300); details: protein: recombinant; tags: N-terminal GST; dsDNA, one strand shown
# T5 sequence: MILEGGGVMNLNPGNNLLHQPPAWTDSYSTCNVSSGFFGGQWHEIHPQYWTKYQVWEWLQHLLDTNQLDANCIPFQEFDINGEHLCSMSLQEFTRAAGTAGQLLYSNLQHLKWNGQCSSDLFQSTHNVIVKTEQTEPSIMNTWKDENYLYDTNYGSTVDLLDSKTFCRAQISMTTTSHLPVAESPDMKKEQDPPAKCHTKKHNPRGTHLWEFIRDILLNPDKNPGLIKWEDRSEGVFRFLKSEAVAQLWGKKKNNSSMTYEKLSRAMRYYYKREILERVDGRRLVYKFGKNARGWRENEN
# Procedure, shortened: as §1
# [7] = target: SPI1 (Homo sapiens, UniProt P17947 1-270); details: protein: recombinant; tags: N-terminal GST; dsDNA, one strand shown
# Procedure, shortened: as §1
# [8] = target: SPIB (Homo sapiens, UniProt Q01892 1-262); details: protein: recombinant; tags: N-terminal GST; dsDNA, one strand shown
# Sequence of SPIB (Q01892 whole entry): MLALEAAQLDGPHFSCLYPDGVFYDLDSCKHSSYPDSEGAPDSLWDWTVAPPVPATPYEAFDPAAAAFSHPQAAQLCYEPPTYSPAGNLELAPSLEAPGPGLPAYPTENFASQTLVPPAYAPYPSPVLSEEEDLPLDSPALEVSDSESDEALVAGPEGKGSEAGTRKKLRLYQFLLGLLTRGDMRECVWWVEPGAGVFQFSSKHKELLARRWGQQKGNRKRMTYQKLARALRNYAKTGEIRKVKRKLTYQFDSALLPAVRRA
# Procedure, shortened: as §1
# [9] = target: T6, ELK3 (Homo sapiens, UniProt P41970 1-407); details: protein: recombinant; tags: N-terminal GST; dsDNA, one strand shown
# T6 sequence: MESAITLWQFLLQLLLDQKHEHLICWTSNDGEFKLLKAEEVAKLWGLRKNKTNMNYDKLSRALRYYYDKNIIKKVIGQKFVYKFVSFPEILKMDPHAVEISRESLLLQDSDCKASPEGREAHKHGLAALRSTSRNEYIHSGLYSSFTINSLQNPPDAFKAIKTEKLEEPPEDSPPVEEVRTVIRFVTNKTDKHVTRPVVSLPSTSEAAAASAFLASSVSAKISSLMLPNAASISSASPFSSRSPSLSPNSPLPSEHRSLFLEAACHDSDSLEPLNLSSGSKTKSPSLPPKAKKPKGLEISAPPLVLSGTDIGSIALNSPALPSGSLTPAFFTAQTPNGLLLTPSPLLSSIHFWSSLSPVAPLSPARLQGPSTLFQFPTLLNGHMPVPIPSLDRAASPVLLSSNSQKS
# Procedure, shortened: as §1
# [10] = target: T7, FEV (Homo sapiens, UniProt Q99581 1-238); details: protein: recombinant; tags: N-terminal GST; dsDNA, one strand shown
# T7 sequence: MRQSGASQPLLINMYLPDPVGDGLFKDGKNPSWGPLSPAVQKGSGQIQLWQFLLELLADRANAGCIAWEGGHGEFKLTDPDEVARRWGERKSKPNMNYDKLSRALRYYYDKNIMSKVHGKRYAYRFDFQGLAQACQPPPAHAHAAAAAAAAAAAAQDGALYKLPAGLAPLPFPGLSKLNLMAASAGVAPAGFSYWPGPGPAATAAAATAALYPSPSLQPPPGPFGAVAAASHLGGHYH
# Procedure, shortened: as §1
# [11] = target: ETV5 (Homo sapiens, UniProt P41161 1-510); details: protein: recombinant; tags: N-terminal GST; dsDNA, one strand shown
# Sequence of ETV5 (P41161 whole entry): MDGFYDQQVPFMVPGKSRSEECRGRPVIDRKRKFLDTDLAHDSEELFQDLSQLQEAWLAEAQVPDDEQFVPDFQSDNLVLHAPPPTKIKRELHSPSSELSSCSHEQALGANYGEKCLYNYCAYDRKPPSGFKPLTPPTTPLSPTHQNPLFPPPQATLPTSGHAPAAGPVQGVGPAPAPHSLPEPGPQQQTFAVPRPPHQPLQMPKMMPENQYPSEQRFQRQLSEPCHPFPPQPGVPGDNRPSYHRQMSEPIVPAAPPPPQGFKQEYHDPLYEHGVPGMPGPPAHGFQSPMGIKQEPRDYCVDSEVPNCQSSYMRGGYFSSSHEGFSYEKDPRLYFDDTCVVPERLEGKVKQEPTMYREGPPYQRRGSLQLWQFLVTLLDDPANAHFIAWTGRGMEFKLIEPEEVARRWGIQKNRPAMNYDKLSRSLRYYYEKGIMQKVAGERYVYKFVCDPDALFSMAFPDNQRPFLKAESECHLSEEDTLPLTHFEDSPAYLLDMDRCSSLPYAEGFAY
# Procedure, shortened: as §1
# [12] = target: HSF1 (Homo sapiens, UniProt Q00613 1-529); details: protein: recombinant; tags: N-terminal GST; chain copies: 3; dsDNA, one strand shown
# Sequence of HSF1 (Q00613 whole entry): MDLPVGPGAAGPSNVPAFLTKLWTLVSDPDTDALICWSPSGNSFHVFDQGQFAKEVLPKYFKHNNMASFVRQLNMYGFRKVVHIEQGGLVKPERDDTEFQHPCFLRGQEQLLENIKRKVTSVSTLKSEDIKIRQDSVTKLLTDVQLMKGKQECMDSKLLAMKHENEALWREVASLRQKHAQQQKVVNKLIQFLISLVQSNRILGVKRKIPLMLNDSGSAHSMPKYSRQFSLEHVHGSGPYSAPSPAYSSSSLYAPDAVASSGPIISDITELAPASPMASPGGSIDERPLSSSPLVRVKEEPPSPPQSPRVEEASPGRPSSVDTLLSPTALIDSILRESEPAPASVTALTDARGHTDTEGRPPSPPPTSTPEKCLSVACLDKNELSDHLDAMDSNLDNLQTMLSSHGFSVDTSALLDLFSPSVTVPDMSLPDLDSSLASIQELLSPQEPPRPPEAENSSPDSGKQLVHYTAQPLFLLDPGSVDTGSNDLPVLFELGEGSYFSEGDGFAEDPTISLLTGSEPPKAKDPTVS
# Procedure, shortened: as §1
# [13] = target: T8, SPIC (Homo sapiens, UniProt Q8N5J4 1-248); details: protein: recombinant; tags: N-terminal GST; dsDNA, one strand shown
# T8 sequence: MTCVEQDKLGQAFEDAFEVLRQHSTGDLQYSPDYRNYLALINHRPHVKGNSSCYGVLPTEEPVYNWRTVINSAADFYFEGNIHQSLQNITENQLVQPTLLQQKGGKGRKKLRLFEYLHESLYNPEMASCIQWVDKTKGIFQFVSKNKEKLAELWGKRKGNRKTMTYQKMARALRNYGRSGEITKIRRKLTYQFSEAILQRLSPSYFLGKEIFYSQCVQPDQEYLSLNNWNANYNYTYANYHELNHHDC
# Procedure, shortened: as §1
# [14] = target: ELF4 (Homo sapiens, UniProt Q99607 1-663); details: protein: recombinant; tags: N-terminal GST; dsDNA, one strand shown
# Sequence of ELF4 (Q99607 whole entry): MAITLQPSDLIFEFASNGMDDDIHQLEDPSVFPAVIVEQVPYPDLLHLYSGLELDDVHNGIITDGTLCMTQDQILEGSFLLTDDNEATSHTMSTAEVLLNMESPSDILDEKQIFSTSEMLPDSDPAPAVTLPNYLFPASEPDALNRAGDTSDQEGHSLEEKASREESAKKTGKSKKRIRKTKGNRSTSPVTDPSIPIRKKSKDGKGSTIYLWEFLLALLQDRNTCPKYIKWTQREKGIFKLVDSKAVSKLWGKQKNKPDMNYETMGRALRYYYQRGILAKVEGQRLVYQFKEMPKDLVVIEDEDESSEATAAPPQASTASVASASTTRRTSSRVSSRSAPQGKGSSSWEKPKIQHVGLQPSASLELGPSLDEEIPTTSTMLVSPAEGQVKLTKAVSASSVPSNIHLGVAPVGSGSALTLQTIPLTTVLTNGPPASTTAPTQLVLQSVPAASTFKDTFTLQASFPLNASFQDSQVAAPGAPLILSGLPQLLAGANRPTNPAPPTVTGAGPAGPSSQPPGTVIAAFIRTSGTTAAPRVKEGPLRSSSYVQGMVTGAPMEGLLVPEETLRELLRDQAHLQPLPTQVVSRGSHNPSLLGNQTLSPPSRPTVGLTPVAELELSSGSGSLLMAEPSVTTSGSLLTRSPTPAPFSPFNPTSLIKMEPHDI
# Procedure, shortened: as §1
# [15] = target: T9, ELK4 (Homo sapiens, UniProt P28324-2 1-405); details: protein: recombinant; tags: N-terminal GST; dsDNA, one strand shown
# T9 sequence: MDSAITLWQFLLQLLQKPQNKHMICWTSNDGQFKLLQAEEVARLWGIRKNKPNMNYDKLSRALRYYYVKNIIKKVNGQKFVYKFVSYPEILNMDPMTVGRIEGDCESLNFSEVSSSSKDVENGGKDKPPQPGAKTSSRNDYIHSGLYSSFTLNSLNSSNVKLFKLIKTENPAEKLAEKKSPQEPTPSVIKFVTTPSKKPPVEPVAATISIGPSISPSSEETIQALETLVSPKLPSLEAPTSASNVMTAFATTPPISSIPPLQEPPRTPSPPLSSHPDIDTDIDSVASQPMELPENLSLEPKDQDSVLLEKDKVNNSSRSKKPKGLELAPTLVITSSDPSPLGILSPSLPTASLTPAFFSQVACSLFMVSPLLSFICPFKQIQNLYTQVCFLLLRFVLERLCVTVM
# Procedure, shortened: as §1
# [16] = target: T10, ETV2 (Homo sapiens, UniProt O00321 1-342); details: protein: recombinant; tags: N-terminal GST; dsDNA, one strand shown
# T10 sequence: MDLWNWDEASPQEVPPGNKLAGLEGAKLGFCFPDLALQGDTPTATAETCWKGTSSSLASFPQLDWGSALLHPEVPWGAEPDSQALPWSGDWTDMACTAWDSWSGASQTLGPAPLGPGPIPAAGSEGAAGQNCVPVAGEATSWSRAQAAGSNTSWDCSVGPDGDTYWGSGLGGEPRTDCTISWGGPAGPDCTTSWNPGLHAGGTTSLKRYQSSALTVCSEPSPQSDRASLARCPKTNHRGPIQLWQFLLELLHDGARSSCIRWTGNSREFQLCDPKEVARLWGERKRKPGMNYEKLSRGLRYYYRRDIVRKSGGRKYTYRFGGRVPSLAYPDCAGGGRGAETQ
# Procedure, shortened: as §1
# [17] = target: T11, ELF3 (Homo sapiens, UniProt P78545 1-371); details: protein: recombinant; tags: N-terminal GST; dsDNA, one strand shown
# T11 sequence: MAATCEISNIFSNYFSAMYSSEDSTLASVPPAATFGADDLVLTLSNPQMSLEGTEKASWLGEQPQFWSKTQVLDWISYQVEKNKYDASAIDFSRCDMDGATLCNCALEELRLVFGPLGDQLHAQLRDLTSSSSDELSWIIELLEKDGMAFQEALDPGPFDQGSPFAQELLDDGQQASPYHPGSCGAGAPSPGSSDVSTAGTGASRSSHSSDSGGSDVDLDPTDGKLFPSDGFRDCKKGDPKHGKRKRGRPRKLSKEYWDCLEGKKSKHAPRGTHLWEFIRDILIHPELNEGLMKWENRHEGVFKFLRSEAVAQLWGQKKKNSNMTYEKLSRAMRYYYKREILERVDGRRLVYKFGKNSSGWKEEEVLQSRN
# Procedure, shortened: as §1
# [18] = target: CRX (Homo sapiens, UniProt O43186 1-299); details: protein: recombinant; tags: N-terminal GST; dsDNA, one strand shown
# Sequence of CRX (O43186 whole entry): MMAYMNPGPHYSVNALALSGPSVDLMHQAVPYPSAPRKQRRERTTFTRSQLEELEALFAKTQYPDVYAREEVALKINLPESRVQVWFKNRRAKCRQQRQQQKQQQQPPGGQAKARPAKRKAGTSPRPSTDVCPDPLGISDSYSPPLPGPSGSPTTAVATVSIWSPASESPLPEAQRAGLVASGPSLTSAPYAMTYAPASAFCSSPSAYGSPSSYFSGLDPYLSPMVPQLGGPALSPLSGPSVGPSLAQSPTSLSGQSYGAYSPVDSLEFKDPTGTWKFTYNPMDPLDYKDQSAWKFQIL
# Procedure, shortened: as §1
# [19] = target: ETV1 (Homo sapiens, UniProt P50549 1-477); details: protein: recombinant; tags: N-terminal GST; dsDNA, one strand shown
# Sequence of ETV1 (P50549 whole entry): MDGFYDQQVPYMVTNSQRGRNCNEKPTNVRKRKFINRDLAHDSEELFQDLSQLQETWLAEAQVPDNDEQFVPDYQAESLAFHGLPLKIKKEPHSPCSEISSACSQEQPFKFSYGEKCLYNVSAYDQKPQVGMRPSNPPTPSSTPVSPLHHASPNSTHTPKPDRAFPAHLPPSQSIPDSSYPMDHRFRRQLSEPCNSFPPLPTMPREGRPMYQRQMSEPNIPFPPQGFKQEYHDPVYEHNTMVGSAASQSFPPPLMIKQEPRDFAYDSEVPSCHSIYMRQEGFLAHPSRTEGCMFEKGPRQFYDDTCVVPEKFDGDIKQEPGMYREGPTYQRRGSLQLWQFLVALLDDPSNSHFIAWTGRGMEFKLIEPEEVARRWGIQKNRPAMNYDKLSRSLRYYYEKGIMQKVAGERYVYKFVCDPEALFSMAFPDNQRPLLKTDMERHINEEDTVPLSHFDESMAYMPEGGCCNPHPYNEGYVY
# Procedure, shortened: as §1
sequence,measurement,setting,value
AAATAC,binding signal,[1],"1.3 fold enrichment (6-mer frequency, TF over GST control)"
same,binding signal,[2],"1.27 fold enrichment (6-mer frequency, TF over GST control)"
same,binding signal,[3],"1.43 fold enrichment (6-mer frequency, TF over GST control)"
same,binding signal,[4],"1.43 fold enrichment (6-mer frequency, TF over GST control)"
same,binding signal,[5],"1.36 fold enrichment (6-mer frequency, TF over GST control)"
same,binding signal,[6],"1.39 fold enrichment (6-mer frequency, TF over GST control)"
same,binding signal,[7],"1.41 fold enrichment (6-mer frequency, TF over GST control)"
same,binding signal,[8],"1.36 fold enrichment (6-mer frequency, TF over GST control)"
same,binding signal,[9],"1.37 fold enrichment (6-mer frequency, TF over GST control)"
same,binding signal,[10],"1.41 fold enrichment (6-mer frequency, TF over GST control)"
same,binding signal,[11],"1.43 fold enrichment (6-mer frequency, TF over GST control)"
same,binding signal,[12],"1.36 fold enrichment (6-mer frequency, TF over GST control)"
same,binding signal,[13],"1.3 fold enrichment (6-mer frequency, TF over GST control)"
same,binding signal,[14],"1.36 fold enrichment (6-mer frequency, TF over GST control)"
same,binding signal,[15],"1.18 fold enrichment (6-mer frequency, TF over GST control)"
same,binding signal,[16],"1.51 fold enrichment (6-mer frequency, TF over GST control)"
same,binding signal,[17],"1.37 fold enrichment (6-mer frequency, TF over GST control)"
same,binding signal,[18],"1.46 fold enrichment (6-mer frequency, TF over GST control)"
same,binding signal,[19],"1.39 fold enrichment (6-mer frequency, TF over GST control)"
